Screening data from PubChem.
HT1080 IDH1KD tx = HT-1080 IDH1 knockdown cell toxicity (counter line). Potency, µM (highest dose often 46.1 µM), inactives show top-dose activity, negative = toxicity, hits mostly cytotoxic. HT-1080 IDH1 knockdown viability, ATP luminescence, 48 h. AID 686971. actives 2% (n = 360,000);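 note: potency is the fitted concentration of half-maximal effect; 0% = DMSO wells and -100% = cell-free medium wells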
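HT-1080-IDH1KD cells (IDH1 knocked down), 750/well in RPMI with 5% FBS, treated with compound 48 h at 37 degrees C. Viability by CellTiter-Glo luminescence, normalised to DMSO and no-cell wells; concentration-response curves classed.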
IL1B secr inh = blocks inflammasome-driven IL-1 beta release; THP-1 LPS/ATP IL-1B secretion, AlphaLISA, 16 h; stronger effect = lower value; activity change, % at 57.5 µM; actives 4.7% (n = 360,000); in the data active = activity change below about -50%; inconclusive = mostly about -30% to -49%
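Secreted IL-1B measured by AlphaLISA bead assay after 16 h compound exposure of THP-1 cells; compounds (final up to 57.5 uM) added 1 h before LPS (250 ng/mL) and ATP (1.25 mM) stimulation; lower signal means less secretion.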
KB-3-1 tox = kills parental KB-3-1 adenocarcinoma cells; Potency, µM (doses to about 46.1 µM), most hits filed as cytotoxic; actives 1.4% (n = 400,000); KB-3-1 viability, CellTiter-Glo ATP luminescence, 72 h; note: potency is the fitted concentration of half-maximal effect; nearly all actives have a fitted effect of over 60% in size
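Cytotoxicity measured as CellTiter-Glo luminescence after 72 h at 37 C. Compound titrations were pinned onto drug-naive KB-3-1 parental adenocarcinoma cells grown in DMEM with 10% FBS, and normalized data fitted to concentration-response curves.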
HT1080NT lethal = kills 2HG-producing HT-1080-NT fibrosarcoma cells. HT-1080-NT fibrosarcoma viability, CellTiter-Glo ATP luminescence, 48 h. actives 1.6% (n = 360,000). Potency, µM (doses to about 46.1 µM), for the others: at the top dose activity, negative = less viability, hits mostly cytotoxic;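 note: NT is the 2HG producing partner of a matched IDH1 knockdown line; potency is the fitted concentration of half-maximal effect; 0% = DMSO-treated cells and -100% = media-only wells without cells; nearly all actives have a fitted effect of over 55% in size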
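Fibrosarcoma NT cells, 750 per well in 5% FBS RPMI, were exposed to compound for 48 hours. Viability: CellTiter-Glo luminescence.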
KB-V1 cytotox = kills drug-selected multidrug resistant KB-V1 cells | KB-V1 MDR cells viability, CellTiter-Glo, 72 h | Potency, µM (series often up to 46.1 µM), usual class: cytotoxic | actives 3.4% (n = 400,000); note: potency is the fitted concentration of half-maximal effect; nearly all actives have a fitted effect of over 60% in size
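Cytotoxicity via CellTiter-Glo luminescence after 72 h compound exposure at 37 degrees C. Cells: drug-selected KB-V1 line, DMEM phenol-red free plus 10% FBS. Compounds tested at multiple concentrations; normalized data fitted to concentration-effect curves.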
The depositor's hits bear a star; i = inactive; ? = inconclusive; . = not tested or not shown. Shown are actives, neighbours in structure and some others; about 8.8% of the full set was active somewhere. Unless noted, calls come from the whole dose curve; as a rule, active = well fitted curve in the direction sought with a large enough effect; inconclusive = small, poorly fitted or top-dose-only effect, or another doubt; inactive = no such curve, though single readings can be large; an effect the other way counts as inactive or inconclusive. Unless noted, % is set by controls: 0 for no effect and ±100 for the full control effect.

SMILES	HT1080 IDH1KD tx	IL1B secr inh	KB-3-1 tox	HT1080NT lethal	KB-V1 cytotox
CCOC(=O)c1cc2c(=Cc3ccc(N(C)C)cc3)c3ccccc3n2[n+]1C	8.2µM*	-101.0*	2.06µM*	?	?
CC(C)(C)NC(=O)c1ccc(COc2ccc(Cl)cc2Cl)o1	-20.7%	-69.1*	?	?	13µM*
Cc1ccc(S(=O)(=O)N(C)c2ccccc2C(=O)Nc2c(F)cccc2F)cc1	4.0%	6.7	i	14.8%	i
CN(C)c1ccc(/C=C/c2cc3ccccc3c[n+]2C)cc1	.	.	0.82µM*	.	i
O=C(Nc1ccccc1)Nc1cc(OCC(F)(F)F)cc(OCC(F)(F)F)c1	7.31µM*	-103.3*	?	6.51µM*	16.4µM*
Cc1cccn2c(=O)c(C=O)c(N3CCCCC3)nc12	-0.3%	-4.9	i	3.4%	i
COc1ccc(CCN(Cc2cc3cccc(C)c3[nH]c2=O)C(=O)NC2CCCCC2)cc1OC	2.2%	-68.2*	i	12.5%	?
Cn1c(=O)c([N+](=O)[O-])c(NCc2ccc3c(c2)OCO3)c2ccccc21	4.3%	38.6	i	-0.4%	i
O=C(CSc1nnc(SCc2cccc3ccccc23)s1)c1ccc2c(c1)OCO2	11.7%	-16.2	i	13.3%	18.4µM*
COc1cc(S(=O)(=O)O)c(C)cc1N=Nc1c(O)ccc2cc(S(=O)(=O)O)ccc12	.	.	i	.	i
COc1cc(C(=O)NCCCNC(=O)c2cc(OC)c(OC)c(OC)c2)cc(OC)c1OC	10.4%	25.5	i	6.4%	i
COc1cc(OC)cc(C(=O)N2CC(=O)Nc3ccc(Cl)cc3C2c2ccccc2)c1 (stereo unspecified)	.	.	i	.	i
Cc1cccc(NC(=S)NC2CC3CCCC(C2)N3Cc2cccs2)c1 (stereo unspecified)	?	-78.1*	i	?	i
CNC(C)C(=O)NC(C(=O)NC(C)C(=O)Nc1cccc2ccccc12)C(C)C (stereo unspecified)	11.4%	0.0	i	7.9%	i
CCn1c(=O)c(C(=O)NCCN2CCCCC2)c(O)c2ccccc21	18.4µM*	-7.3	?	?	i
OCCCN=C1CCCc2c1[nH]c1ccc(Cl)cc21	-3.8%	.	9.2µM*	-2.4%	1.46µM*
O=C(NCC1CCCCC1)c1cc2ccccc2cc1O	?	-87.9*	?	?	i
Clc1ccccc1-c1nnc2sc(-c3ccncc3)nn12	4.1%	-29.7	i	8.1%	i
CN(Cc1ccccc1)C(=O)Nc1c(Cl)cccc1Cl	?	-16.4	i	1.1%	?
CC(=O)Nc1cccc(C(=O)N/N=C/c2c[nH]c3ccccc23)c1	9.1%	29.8	i	0.7%	i
OCCNCc1cc(Br)ccc1OCc1ccccc1Cl	?	-58.8*	?	?	?
COc1ccc2cc(C(=O)C3CCCN(Cc4cccc(C)n4)C3)ccc2c1 (stereo unspecified)	23.1µM*	-109.3*	i	?	i
COc1ccc(C(=O)C2CCCN(C(=O)/C=C/c3ccccn3)C2)c(C)c1 (stereo unspecified)	12.0%	12.6	i	11.0%	?
CS(=O)(=O)c1ccc(Sc2nc3ccccc3s2)c([N+](=O)[O-])c1	20.6µM*	-120.9*	i	-9.8%	?
CN(CCC1CCCCO1)C(=O)CCc1nnc(C2CCCCC2)o1 (stereo unspecified)	-0.8%	3.1	i	14.7%	i
SMILES	HT1080 IDH1KD tx	IL1B secr inh	KB-3-1 tox	HT1080NT lethal	KB-V1 cytotox
COc1ccccc1C#CC1=CC(=O)C[C@H](c2ccc(F)cc2)C1	-22.8%	-57.7*	?	?	i
Cc1ccc(-c2nnc(NC(=O)Nc3ccc4ccccc4c3)s2)cc1	.	.	i	.	?
CN(Cc1ccccc1)S(=O)(=O)c1ccc(C(=O)Nc2nnc(C3CC3)o2)cc1	?	20.2	?	-26.1%	?
C=C1CCN(c2ccc(C(=O)NCc3ccc(OC)cc3)cc2[N+](=O)[O-])CC1	-4.2%	-75.4*	i	-16.5%	i
CC(C)CN(C(=O)COC(=O)c1ccc([N+](=O)[O-])s1)c1c(N)n(Cc2ccccc2)c(=O)[nH]c1=O	-0.5%	8.6	20.6µM*	-4.4%	i
O=S(=O)(Cc1cc(Sc2ccc(Cl)cc2)nc(-c2ccccc2)n1)c1ccccc1	-1.6%	3.1	i	-1.6%	i
